TDP1 cell noCPT: qHTS for Inhibitors of human tyrosyl-DNA phosphodiesterase 1 (TDP1): qHTS in cells in absence of CPT | DT40 Tdp1-/- hTDP1 cells, no CPT, ATP luminescence, 48 h | Potency, µM (doses to about 46.2 µM), inactives show at the highest dose activity change, negative = growth inhibition, most hits filed as inhibitors | actives 15% (n = 420,000) | AID 686978, 2013; further: on the % scale 0 is the no-effect control and ±100 the full control effect; nearly all actives have a fitted effect of over 55% in size
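Luminescent ATP content (CellTiter-Glo) served as the growth readout. Knockout chicken DT40 cells expressing human TDP1 were exposed to compounds without camptothecin for a minimum 48 hr at 37 °C.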
TGFb inhibitor: blocks TGF-b signaling | HepG2 CAGA-GFP TGF-b/SMAD3 reporter, GFP fluorescence, 18 h; TGF-beta stimulated, 500 pg/mL final | AID 588855 | Potency, µM (series often up to 46.1 µM), without a hit: at the highest dose activity, negative = inhibition, actives largely listed as inhibitors | actives 1.2% (n = 410,000); further: on the % scale 0 is the no-effect control and ±100 the full control effect; nearly all actives have a fitted effect of over 65% in size
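TGF-beta reporter screen: HEPG2 CAGA-GFP, 1% FBS, 500 pg/mL TGF-beta final, 18 h; per-cell GFP summed per well; curves fitted and categorized by class.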
DT40 TDP1 CPT: growth inhibition of DT40 Tdp1-/-;hTDP1 cells with camptothecin (screen for TDP1 inhibitors). Potency, µM (top dose mostly 46.2 µM), for inactives: top-dose activity change, negative = growth inhibition, usual class: inhibitors. chicken DT40 Tdp1-/-;hTDP1 cells + 20 nM CPT, ATP luminescence, 48 h. actives 12% (n = 420,000). AID 686979; further: on the % scale 0 is the no-effect control and ±100 the full control effect; nearly all actives have a fitted effect of over 55% in size
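Chicken DT40 Tdp1-/- cells stably complemented with human TDP1 were seeded at 400 cells/well in medium containing 20 nM camptothecin, exposed to pin-transferred compounds, and grown at 37 °C for at least 48 hr. Viability was read as ATP luminescence.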
ATXN2 expr inh: reduces ATXN2 reporter expression in HEK-293 cells; AID 1745845; actives 0.72% (n = 360,000); HEK-293 ATXN2-luciferase reporter, luminescence, 24 h; Potency, µM (doses to about 57 µM), for the others: top-dose activity change, negative = inhibition, actives largely listed as inhibitors; further: on the % scale 0 is the no-effect control and ±100 the full control effect; nearly all actives have a fitted effect of over 55% in size
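qHTS (up to 57 uM final) was run with 24 h compound exposure of reporter cells at 37 °C. Each well was multiplexed: SteadyGlo luminescence measured ATXN2-luciferase expression after a fluorogenic Gly-Phe-AFC viability readout (25 uM final).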
S2 tox: cell viability loss in ATXN counter-screen. S2 cells (HEK-293 line with an ATXN2-luciferase reporter) viability, CellTiter-Fluor protease fluorescence, 24 h. Potency, µM (titrated, usually from 56.7 µM), most hits filed as cytotoxic. actives 0.49% (n = 400,000). AID 651635; further: nearly all actives have a fitted effect of over 40% in size
HepG2 viability: counter-screen for TGF-b inhibitors: cytotoxicity in HepG2 cells | Potency, µM (highest dose often 46.1 µM), for inactives: top-dose activity change, negative = cytotoxicity, most hits filed as cytotoxic | HepG2 CAGA-GFP viability, ATP luminescence, 18 h | actives 0.76% (n = 410,000) | AID 588856
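HepG2 CAGA-GFP cells (1000/well, DMEM with 1% FBS) received compound, then TGF-beta at 500 pg/mL final, and were incubated 18 hours at 37 degrees C. Viability was read by CellTiter-Glo luminescence. Media-only wells were set as complete cell-killing and DMSO as no toxicity.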
The depositor's hits bear a star; ! = not active in a repeat; [ ] = another dose, or the depositor's remark. This is a sample that favours compounds with a hit; in the whole collection about 17% have one here. The call rests on the fitted dose curve; in most records, active means well fitted curve in the direction sought with a large enough effect; inconclusive means small, poorly fitted or top-dose-only effect, or another doubt; inactive means no such curve, though single readings can be large; an effect the other way counts as inactive or inconclusive. Potency means the concentration at half of the fitted maximal effect.

How did COc1ccc(CCNC(=O)CSCc2ccc([N+](=O)[O-])cc2)cc1OC do in these assays?
TDP1 cell noCPT: 26µM*; TGFb inhibitor: -13%; DT40 TDP1 CPT: 26µM*; ATXN2 expr inh: -16%; S2 tox: inactive; HepG2 viability: -31%

Results for COC(=O)c1ccc(Cl)cc1NC(=O)N1CCCn2nc(C)cc21 ?
TDP1 cell noCPT: -14%; TGFb inhibitor: inconclusive; DT40 TDP1 CPT: -16%; ATXN2 expr inh: 0%; S2 tox: inactive; HepG2 viability: -2%

What do the screens show for `O=C(CSc1nc2c([nH]c3ccccc32)c(=O)n1-c1cccc(Cl)c1)N1CCOCC1`?
TDP1 cell noCPT: 15µM*!; TGFb inhibitor: inconclusive; DT40 TDP1 CPT: 18µM*!; ATXN2 expr inh: inconclusive; S2 tox: inactive; HepG2 viability: -5%

Results for CC(C)CN1CC2(CCN(C(=O)c3ccco3)CC2)C1 ?
TDP1 cell noCPT: -7%; DT40 TDP1 CPT: 2%

How did Nc1c(C(=O)Nc2ccc(Cl)c(C(F)(F)F)c2)sc2nc(-c3ccncc3)ccc12 do in these assays?
TDP1 cell noCPT: 10µM*; TGFb inhibitor: inconclusive; DT40 TDP1 CPT: inconclusive; HepG2 viability: -21%

Results for O=C1CC(c2ccc3c(c2)OCO3)c2cc3c(cc2N1)OCCO3 (stereo unspecified) ?
TDP1 cell noCPT: inconclusive; TGFb inhibitor: -9%; DT40 TDP1 CPT: inconclusive; ATXN2 expr inh: -14%; S2 tox: inactive; HepG2 viability: -14%

How did Cn1ncc(Cl)c1C(=O)N1CCN(S(=O)(=O)c2ccc(Cl)s2)CC1 do in these assays?
TDP1 cell noCPT: -28%; TGFb inhibitor: 0%; DT40 TDP1 CPT: -22%; ATXN2 expr inh: 1%; S2 tox: inactive; HepG2 viability: -24%

Results for C[C@@]12CC(=O)NC1N(C(=O)c1cccc(C(F)(F)F)c1)C(c1ccccc1OC(=O)c1cccc(C(F)(F)F)c1)C2 (stereo partly specified) ?
TDP1 cell noCPT: inconclusive; TGFb inhibitor: 13µM*; DT40 TDP1 CPT: inconclusive; ATXN2 expr inh: -8%; S2 tox: inconclusive; HepG2 viability: -40%

How did c1ccc(COc2ccc(-c3cc4nc(NCCN5CCOCC5)ccn4n3)cc2)cc1 do in these assays?
TDP1 cell noCPT: 21µM*; TGFb inhibitor: 26%; DT40 TDP1 CPT: inconclusive; ATXN2 expr inh: inconclusive; S2 tox: inconclusive; HepG2 viability: -43%

What do the screens show for `O=C(Nc1cccc2ccccc12)N1CC=C(c2ccccc2)CC1`?
TDP1 cell noCPT: inconclusive; TGFb inhibitor: 8%; DT40 TDP1 CPT: inconclusive; ATXN2 expr inh: inconclusive; S2 tox: inconclusive; HepG2 viability: -2%

Results for COc1ccccc1C(=O)NCCC(=O)N1CCN(c2ccccc2Cl)CC1 ?
TDP1 cell noCPT: inconclusive; TGFb inhibitor: 4%; DT40 TDP1 CPT: inconclusive; ATXN2 expr inh: -8%; S2 tox: inactive; HepG2 viability: -52%

Results for O=C(NCCN1CCOCC1)c1cc(-c2ccccc2)nc2ccccc12 ?
TDP1 cell noCPT: inconclusive; TGFb inhibitor: -1%; DT40 TDP1 CPT: -17%; S2 tox: inactive; HepG2 viability: -4%

Results for Cc1nnsc1C(=O)NC1CCCc2c1cnn2-c1ccc(C(C)(C)C)cc1 (stereo unspecified) ?
TDP1 cell noCPT: 7.3µM*; TGFb inhibitor: 13%; DT40 TDP1 CPT: 10µM*; ATXN2 expr inh: -23%; S2 tox: inactive; HepG2 viability: -25%

What do the screens show for `CCCCCCc1ccc(N2C[C@H](CCCCC)[C@@H](CC(=O)NCc3ccc(OC)cc3)C2=O)cc1`?
TDP1 cell noCPT: 13µM*; TGFb inhibitor: inconclusive; DT40 TDP1 CPT: inconclusive; ATXN2 expr inh: 10%; S2 tox: inactive; HepG2 viability: 1%

How did CCNC(=O)c1ccc2nc(Cc3ccccc3)oc2c1 do in these assays?
TDP1 cell noCPT: inconclusive; TGFb inhibitor: -3%; DT40 TDP1 CPT: inconclusive; ATXN2 expr inh: 18%; S2 tox: inactive; HepG2 viability: -2%

Results for CN(C)C(=O)CSc1nnc(-c2cccs2)n1-c1ccccc1 ?
TDP1 cell noCPT: -16%; TGFb inhibitor: 4%; DT40 TDP1 CPT: -22%; ATXN2 expr inh: -5%; S2 tox: inactive; HepG2 viability: 1%

Results for Clc1ccc2nc(C3CCN(Cc4nnnn4C4CCCCC4)CC3)[nH]c2c1 ?
TDP1 cell noCPT: inconclusive; TGFb inhibitor: -2%; DT40 TDP1 CPT: inconclusive; ATXN2 expr inh: -14%; S2 tox: inactive; HepG2 viability: -25%

How did CCC1CN(Cc2c(C)nc3sccn23)Cc2cc(OC)ccc2O1 (stereo unspecified) do in these assays?
TDP1 cell noCPT: -6%; DT40 TDP1 CPT: -3%[9.04 µM]; S2 tox: inactive

How did CCN(CC)C(=O)C(=O)c1cn(CC(=O)N2CCc3ccccc3C2)c2ccccc12 do in these assays?
TDP1 cell noCPT: inconclusive; TGFb inhibitor: -21%; DT40 TDP1 CPT: inconclusive; ATXN2 expr inh: -26%; S2 tox: inactive; HepG2 viability: 12%

Results for CC(C)C[C@H]1CNC(=S)N1C[C@H]1CCCN1C[C@H](Cc1ccccc1)N1C[C@H](Cc2ccc(O)cc2)N(CC2CCCCC2)C1=S ?
TDP1 cell noCPT: 23µM*; TGFb inhibitor: 11µM*; DT40 TDP1 CPT: 16µM*; ATXN2 expr inh: inconclusive; S2 tox: inconclusive; HepG2 viability: -38%

How did Cc1ccc(-n2ncc3c(NC4CCCCC4)ncnc32)cc1 do in these assays?
TDP1 cell noCPT: 21µM*; TGFb inhibitor: 17%; DT40 TDP1 CPT: inconclusive; ATXN2 expr inh: 78%; S2 tox: inactive; HepG2 viability: -4%

What do the screens show for `CNC(=O)c1ccc2cc(OC)c(OC)cc2c1`?
TDP1 cell noCPT: -8%; TGFb inhibitor: 1%; DT40 TDP1 CPT: 41%; S2 tox: inactive; HepG2 viability: -2%

What do the screens show for `COc1cc(C2C(C#N)=C(N)N(c3ccc(F)cc3)C3=C2S(=O)(=O)CC3)ccc1O` (stereo unspecified)?
TDP1 cell noCPT: inconclusive; TGFb inhibitor: 2%; DT40 TDP1 CPT: 13µM*; ATXN2 expr inh: -7%; S2 tox: inactive; HepG2 viability: 1%

Results for O=C(Cc1cccc2ccccc12)NCC(=O)N1CCN(CC(=O)Nc2ccc(F)cc2)CC1 ?
TDP1 cell noCPT: 18µM*; TGFb inhibitor: -11%; DT40 TDP1 CPT: inconclusive; S2 tox: inactive; HepG2 viability: -20%

Assay outcomes (PubChem)
